Records with an inconclusive call do not appear. Active and inactive are the calls of the source.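 Rule for the calls, unless noted: active = inhibition above 54%, about 3 SD of non-fluorescent compounds; inactive = the rest.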

The record followed here is PubChem BioAssay.

The nature of experiment [1]: yeast TOR pathway RPL19A-GFP modulators, primary screen, cell-based, S. cerevisiae, multiplex flow cytometry (AID 1862; in the data active = percent of DMSO control GFP below about 86%;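 note: lower values mimic rapamycin by blocking the RPL19A rise seen in DMSO cells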). The following applies: S. cerevisiae RPL19A-GFP strain, flow cytometry fluorescence, 3 h; at 10 µM; stronger effect = lower value.
Experiment [2] in a line: modulators of MEP2-GFP levels in yeast, primary screen, S. cerevisiae, multiplex flow cytometry (AID 1867;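 active = GFP response, as percent of the DMSO control, above the screen-wide mean plus 3 SD, about 139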;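 note: median GFP channel fluorescence of barcode-gated MEP2-GFP cells measured by flow cytometry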). The settings on record: S. cerevisiae MEP2-GFP strain, 3 h, at 10 µM, stronger effect = higher value, 100% means same as DMSO wells.
Experiment [3] in a line: modulators of CIT2-GFP expression in yeast, primary screen, S. cerevisiae, GFP fusion, multiplex flow cytometry (AID 1870;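 active = percent response above a set limit, the screen-wide mean plus 3 SD, cut at about 130% in these data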;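 note: barcoded CIT2-GFP strain pooled with four other GFP strains with rapamycin as positive control; median GFP fluorescence per well over plate mean of DMSO wells so 100% = DMSO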). The settings on record: 3 h, at 10 µM, stronger effect = higher value.
Experiment [4] can be described thus: modulators of LAP4-GFP expression in yeast, primary screen, S. cerevisiae, multiplex flow cytometry (AID 1873;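 active = GFP signal, as percent of the solvent control, above the screen mean plus 3 SD, about 149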). The following applies: 3 h, at 10 µM, stronger effect = higher value.
The nature of experiment [5]: modulators of AGP1-GFP expression in yeast TOR pathway, primary screen, cell-based, multiplex flow cytometry, S. cerevisiae (AID 1887;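 active = GFP signal above the screen-wide mean plus 3 SD, that is over about 124.5% of the solvent control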;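 note: AGP1-GFP fusion strain of S. cerevisiae within a five-strain barcoded multiplex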). The settings on record: 3 h, at 10 µM, stronger effect = higher value.
Experiment [6] in a line: inhibitors of CD8+ T cell-vesicle binding, pilot screen, LFA-1/ICAM-1 modulator project, MLPCN validation set, flow cytometry (AID 2523;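 active = response below a set limit, under 55% cells CD8-positive and vesicle-bound, and CD8 cells' 90th-percentile brightness under 279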;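 for vesicle binding response: mean PE anti-B7-1 fluorescence of CD8+ cells relative to row control; 100% = QL9-loaded vesicles with DMSO vehicle in the same plate row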). The following applies: 2C mouse CD8+ T cells, at 7 µM, stronger effect = lower value; double positive events: measured here: CD8+/vesicle+ event percentage.
The target in experiment [7] is Integrin beta-1 (Homo sapiens) + Integrin alpha-4 (Homo sapiens) (UniProt P13612+P05556). Kind of experiment: inhibition of HUTS-21 binding to VLA-4, pilot screen, VLA-4 allosteric modulator project, U937 cells, HUTS-21 mAb, flow cytometry, validation set (AID 2674;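 active = inhibition above 50%, about 3 SD of the validation set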;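 note: antibody binding induced by the VLA-4 ligand LDV present at three times its Kd; 0% = LDV ligand with antibody and no compound and 100% = antibody without LDV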). The settings on record: HUTS-21 LIBS mAb binding, at 6.7 µM, stronger effect = higher value, binding induced by LDV ligand.

A short description of experiment [8]: superoxide lowering in aged yeast cells, pilot screen, validation compound set (AID 2706;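 active = superoxide response below 65% of plate, a cut near 3 SD across the whole screen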;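 note: yeast exposed to compound for one week at 30 degrees C before staining; 100% = mean of all compound wells on the same plate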). The settings on record: S. cerevisiae aging, superoxide DHE fluorescence; at 10 µM; stronger effect = lower value.
Experiment [9] concerns the target Beta-adrenergic receptor kinase 1 (Homo sapiens) (UniProt P25098). Kind of experiment: GRK2 binders displacing RNA aptamer, biochemical, validation, human GRK2, bead flow cytometry (AID 488806;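 active = aptamer binding inhibition above 30%, about 3 SD of noise from non-fluorescent compounds; inactive = inhibition at or below 30%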). The following applies: bead-bound GRK2, FAM-aptamer displacement, at 10 µM, stronger effect = higher value.
For experiment [10], the target named is Beta-2 adrenergic receptor (Homo sapiens) (UniProt P07550). Kind of experiment: beta2AR agonists driving receptor internalization, pilot screen, cell-based, FAP fluorogen, flow cytometry, validation set (AID 504459;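 active = percent response above 42, roughly 3 SD of non-fluorescent test compounds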;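 note: agonist-driven loss of surface beta2AR via internalization measured by FAP dye flow cytometry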). The following applies: Am2.2-beta2AR cells, FAP surface receptor flow cytometry; at 10 µM; stronger effect = higher value.
Experiment [11] has as its target AP-2 complex subunit beta (Homo sapiens) (UniProt P63010). Kind of experiment: inhibitors of arrestin peptide binding to AP2, pilot screen, biochemical, validation set, GST-AP2 beads, flow cytometry (AID 504541).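 Note: AP2 carries R879A mutation and is captured from E. coli lysate; bead-bound FITC arrestin peptide fluorescence measuring arrestin peptide binding to AP2; 0% = DMSO wells and 100% = excess unlabeled arrestin peptide control.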 The following applies: FITC arrestin peptide, at 10 µM, stronger effect = higher value, AP2 beta2 appendage fragment, R879A mutant.
The nature of experiment [12]: yeast V-ATPase proton transport modulators, S. cerevisiae, pHLuorin, HTS validation (AID 504600; in the data active = response above about 15%;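 note: plate controls were DMSO for no effect and reference compound for full effect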). The following applies: S. cerevisiae pHLuorin cytosolic pH, at 10 µM, stronger effect = higher value.
The subject of experiment [13] is anti-desmoglein-3 scFv antibody binding to human DSG3. In words: inhibitors of anti-DSG3 scFv binding to DSG3, pilot screen, biochemical, validation compound set, bead-based, flow cytometry (AID 588368;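 active = binding below the plate cutoff, the plate median minus 3 SD, with a reading above zero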;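 note: signal is the median channel fluorescence of bead-bound GFP antibody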). The settings on record: Protein G beads, DSG3-Fc, scFv-GFP binding, at 10 µM, stronger effect = lower value.
The nature of experiment [14]: inhibitors of fungal efflux pumps CDR1, CDR2, MDR1, pilot screen, validation compound set, multiplex, phenotypic (AID 588506;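 active = efflux inhibition above 0.42, the validation set average plus 4 SD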;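 note: Nile Red retained in cells so higher fluorescence means more efflux inhibition; 0 = negative control wells and 1 = enniatin B 25 µM full block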). The following applies: S. cerevisiae pump-expressing triplex, Nile Red efflux flow cytometry; at 10 µM; stronger effect = higher value; the pumps come from Candida albicans.
In experiment [15] the target is ATP-binding cassette sub-family B member 6 (Homo sapiens) (UniProt Q9NP58). Kind of experiment: ABCB6 transporter inhibitors, pilot screen, K562-ABCB6 cells, flow cytometry, validation set (AID 588550;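 active = inhibition above the screen-wide mean plus 3 SD, about 51%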;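 note: 0% = DMSO wells and 100% = benzethonium chloride 70 µM positive control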). The settings on record: K562-ABCB6 porphyrin accumulation, 1 h, at 10 µM, stronger effect = higher value.
Experiment [16] can be described thus: promoters of myeloid differentiation in arrested cells, primary screen, cell-based, GFP/MAC1 double positive, flow cytometry, validation set (AID 588685;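 active = differentiation response of at least 50%, scaled between solvent and reference control, from cells with both markers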;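 note: compound exposure lasts four days before antibody staining and flow analysis; 0% = DMSO wells and 100% = 5 µM fulvestrant positive control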). The settings on record: ER-HoxA9 marrow cells, stronger effect = higher value, normalized: vehicle 0, fulvestrant 100.

Beta-2 adrenergic receptor (Homo sapiens), sequence (P07550 whole entry, looked up): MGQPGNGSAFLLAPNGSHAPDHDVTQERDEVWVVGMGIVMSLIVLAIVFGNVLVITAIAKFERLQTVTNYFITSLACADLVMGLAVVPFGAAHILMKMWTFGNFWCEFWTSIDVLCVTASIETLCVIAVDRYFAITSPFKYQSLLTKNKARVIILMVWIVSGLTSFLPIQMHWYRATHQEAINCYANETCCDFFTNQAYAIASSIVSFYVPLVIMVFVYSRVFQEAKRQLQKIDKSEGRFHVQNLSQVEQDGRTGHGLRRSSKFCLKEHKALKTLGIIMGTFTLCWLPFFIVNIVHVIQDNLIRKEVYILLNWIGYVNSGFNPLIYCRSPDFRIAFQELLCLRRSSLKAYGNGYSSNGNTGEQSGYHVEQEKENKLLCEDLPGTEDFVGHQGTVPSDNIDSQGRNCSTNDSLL
ATP-binding cassette sub-family B member 6 (Homo sapiens), sequence (Q9NP58 whole entry, looked up): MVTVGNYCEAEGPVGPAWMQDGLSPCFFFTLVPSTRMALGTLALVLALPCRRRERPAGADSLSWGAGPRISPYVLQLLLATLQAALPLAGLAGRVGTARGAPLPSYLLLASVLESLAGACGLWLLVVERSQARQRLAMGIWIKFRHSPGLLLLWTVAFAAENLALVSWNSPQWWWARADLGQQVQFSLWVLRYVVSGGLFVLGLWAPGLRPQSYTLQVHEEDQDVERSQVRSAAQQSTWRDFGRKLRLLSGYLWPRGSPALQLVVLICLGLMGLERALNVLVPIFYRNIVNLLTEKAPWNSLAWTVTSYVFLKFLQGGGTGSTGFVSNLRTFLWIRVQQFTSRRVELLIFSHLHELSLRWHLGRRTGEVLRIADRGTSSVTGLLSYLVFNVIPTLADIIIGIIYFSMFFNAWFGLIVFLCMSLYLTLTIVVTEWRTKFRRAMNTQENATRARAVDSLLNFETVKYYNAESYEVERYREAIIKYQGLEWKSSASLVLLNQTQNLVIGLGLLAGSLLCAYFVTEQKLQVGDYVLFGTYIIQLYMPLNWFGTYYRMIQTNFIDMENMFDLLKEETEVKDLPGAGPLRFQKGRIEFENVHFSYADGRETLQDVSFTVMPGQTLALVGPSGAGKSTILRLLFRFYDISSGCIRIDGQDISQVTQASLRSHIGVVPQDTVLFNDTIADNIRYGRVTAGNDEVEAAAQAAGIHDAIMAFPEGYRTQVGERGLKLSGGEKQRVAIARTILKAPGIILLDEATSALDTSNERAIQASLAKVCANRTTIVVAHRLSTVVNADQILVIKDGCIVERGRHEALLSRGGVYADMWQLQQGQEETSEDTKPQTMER
Beta-adrenergic receptor kinase 1 (Homo sapiens), sequence (P25098 whole entry, looked up): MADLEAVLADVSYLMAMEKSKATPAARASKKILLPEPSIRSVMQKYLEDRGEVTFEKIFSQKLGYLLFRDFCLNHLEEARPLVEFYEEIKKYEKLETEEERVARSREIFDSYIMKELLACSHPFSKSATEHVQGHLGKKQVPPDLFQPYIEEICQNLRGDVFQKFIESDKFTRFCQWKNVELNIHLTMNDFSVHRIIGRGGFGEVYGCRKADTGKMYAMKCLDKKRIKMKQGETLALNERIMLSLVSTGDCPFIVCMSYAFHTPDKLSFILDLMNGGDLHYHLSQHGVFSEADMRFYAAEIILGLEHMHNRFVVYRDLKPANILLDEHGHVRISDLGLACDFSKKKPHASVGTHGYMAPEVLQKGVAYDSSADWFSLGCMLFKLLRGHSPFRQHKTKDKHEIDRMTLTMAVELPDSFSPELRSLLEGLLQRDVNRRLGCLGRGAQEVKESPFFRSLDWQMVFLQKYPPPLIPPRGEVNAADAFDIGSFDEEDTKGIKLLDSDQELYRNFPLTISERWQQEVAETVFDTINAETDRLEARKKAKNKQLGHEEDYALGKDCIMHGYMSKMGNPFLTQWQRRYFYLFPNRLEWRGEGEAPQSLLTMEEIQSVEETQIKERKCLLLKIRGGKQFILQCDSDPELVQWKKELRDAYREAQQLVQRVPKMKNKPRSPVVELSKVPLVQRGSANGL
Integrin beta-1 (Homo sapiens) + Integrin alpha-4 (Homo sapiens), sequence (P05556 whole entry, looked up): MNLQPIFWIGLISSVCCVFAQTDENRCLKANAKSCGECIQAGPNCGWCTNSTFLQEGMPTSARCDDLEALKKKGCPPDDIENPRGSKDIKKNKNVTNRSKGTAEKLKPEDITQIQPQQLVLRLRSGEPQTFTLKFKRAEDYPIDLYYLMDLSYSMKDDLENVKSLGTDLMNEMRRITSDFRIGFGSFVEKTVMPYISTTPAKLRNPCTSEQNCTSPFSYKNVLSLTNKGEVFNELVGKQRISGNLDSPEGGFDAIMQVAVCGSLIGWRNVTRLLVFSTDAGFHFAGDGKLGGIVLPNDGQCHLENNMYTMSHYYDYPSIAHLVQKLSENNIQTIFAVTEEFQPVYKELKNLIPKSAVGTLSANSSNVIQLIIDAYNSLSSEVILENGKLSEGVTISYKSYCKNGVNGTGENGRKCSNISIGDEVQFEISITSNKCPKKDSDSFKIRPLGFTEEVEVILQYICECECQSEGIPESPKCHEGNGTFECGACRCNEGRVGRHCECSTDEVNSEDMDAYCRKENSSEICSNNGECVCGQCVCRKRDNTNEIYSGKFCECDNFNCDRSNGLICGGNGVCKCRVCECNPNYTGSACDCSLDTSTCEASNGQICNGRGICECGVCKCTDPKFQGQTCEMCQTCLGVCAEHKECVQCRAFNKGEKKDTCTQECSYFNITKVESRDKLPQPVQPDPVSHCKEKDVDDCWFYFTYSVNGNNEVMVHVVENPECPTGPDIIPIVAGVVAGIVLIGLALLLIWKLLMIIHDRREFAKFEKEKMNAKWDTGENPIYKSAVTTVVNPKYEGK
Integrin beta-1 (Homo sapiens) + Integrin alpha-4 (Homo sapiens), sequence (P13612 whole entry, looked up): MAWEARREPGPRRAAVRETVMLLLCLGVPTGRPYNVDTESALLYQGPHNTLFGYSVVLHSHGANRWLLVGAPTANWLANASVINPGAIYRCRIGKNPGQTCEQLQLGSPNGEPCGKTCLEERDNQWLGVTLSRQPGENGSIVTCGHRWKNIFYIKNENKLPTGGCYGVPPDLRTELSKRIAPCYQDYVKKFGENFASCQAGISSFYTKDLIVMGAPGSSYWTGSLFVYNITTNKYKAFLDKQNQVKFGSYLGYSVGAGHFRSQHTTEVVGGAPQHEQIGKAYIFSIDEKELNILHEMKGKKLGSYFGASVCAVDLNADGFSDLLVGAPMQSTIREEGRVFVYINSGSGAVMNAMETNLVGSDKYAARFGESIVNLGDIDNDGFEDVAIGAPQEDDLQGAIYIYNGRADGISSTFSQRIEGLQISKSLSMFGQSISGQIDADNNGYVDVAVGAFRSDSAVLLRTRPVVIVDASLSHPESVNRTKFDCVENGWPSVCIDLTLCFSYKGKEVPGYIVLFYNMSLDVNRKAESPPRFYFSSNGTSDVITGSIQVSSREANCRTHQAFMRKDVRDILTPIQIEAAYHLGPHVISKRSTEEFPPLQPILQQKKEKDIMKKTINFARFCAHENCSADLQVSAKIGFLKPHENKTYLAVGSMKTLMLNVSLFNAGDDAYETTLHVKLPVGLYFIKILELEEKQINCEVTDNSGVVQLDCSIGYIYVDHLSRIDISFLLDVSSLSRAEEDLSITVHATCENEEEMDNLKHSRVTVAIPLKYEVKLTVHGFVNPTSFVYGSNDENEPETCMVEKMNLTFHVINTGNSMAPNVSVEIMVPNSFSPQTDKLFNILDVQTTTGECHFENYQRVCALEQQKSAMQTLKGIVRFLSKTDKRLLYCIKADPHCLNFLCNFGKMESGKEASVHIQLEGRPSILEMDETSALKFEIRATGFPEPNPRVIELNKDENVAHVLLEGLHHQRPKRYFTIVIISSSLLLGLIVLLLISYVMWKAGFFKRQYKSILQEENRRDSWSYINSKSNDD
AP-2 complex subunit beta (Homo sapiens), sequence (P63010 whole entry, looked up, the tested form may be a part, one chain of several): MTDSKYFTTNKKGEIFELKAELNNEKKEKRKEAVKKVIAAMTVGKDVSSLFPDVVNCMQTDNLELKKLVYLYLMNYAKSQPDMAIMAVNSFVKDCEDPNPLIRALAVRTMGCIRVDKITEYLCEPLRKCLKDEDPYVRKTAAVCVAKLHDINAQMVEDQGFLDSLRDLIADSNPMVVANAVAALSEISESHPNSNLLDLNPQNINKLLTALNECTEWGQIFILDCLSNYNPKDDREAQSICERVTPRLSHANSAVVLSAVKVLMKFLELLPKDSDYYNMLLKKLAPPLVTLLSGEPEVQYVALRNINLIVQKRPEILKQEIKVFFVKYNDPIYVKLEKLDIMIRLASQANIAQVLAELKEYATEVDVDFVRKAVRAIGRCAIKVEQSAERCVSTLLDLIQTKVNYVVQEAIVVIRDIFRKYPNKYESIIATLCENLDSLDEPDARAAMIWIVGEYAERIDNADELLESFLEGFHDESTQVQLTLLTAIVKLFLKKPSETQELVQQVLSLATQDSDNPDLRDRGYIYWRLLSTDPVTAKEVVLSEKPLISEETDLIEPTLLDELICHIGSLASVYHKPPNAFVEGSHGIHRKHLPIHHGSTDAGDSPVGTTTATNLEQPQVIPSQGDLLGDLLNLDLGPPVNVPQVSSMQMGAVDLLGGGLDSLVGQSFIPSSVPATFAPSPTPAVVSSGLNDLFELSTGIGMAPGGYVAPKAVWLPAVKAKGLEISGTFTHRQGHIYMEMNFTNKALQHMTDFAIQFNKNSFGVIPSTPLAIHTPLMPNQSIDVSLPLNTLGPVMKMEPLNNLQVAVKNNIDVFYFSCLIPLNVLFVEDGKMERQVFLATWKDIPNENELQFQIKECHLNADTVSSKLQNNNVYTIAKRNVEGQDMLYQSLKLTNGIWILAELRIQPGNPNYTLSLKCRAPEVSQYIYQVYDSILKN

Turning to `COc1cc2c(cc1OC)/C(=C/c1ccc(Cl)cc1)C(=O)OC2`, the percent of DMSO control GFP in experiment [1] was 87.8% (inactive). The GFP response vs DMSO was 108% (inactive) in experiment [2] and 83.1% (inactive) in experiment [4]. In addition, the percent response of DMSO control in experiment [3] is 95.2% (inactive). In [5], the GFP response, % of DMSO is 85.7% (inactive). The compound further registered a double positive events in experiment [6] of 63.9%. Further, in experiment [6], the vesicle binding response was 155% (inactive). Further, the inhibition in experiment [7] is -7.12% (inactive); in [11], 10.1% (inactive); in [15] it was 1% (inactive). Besides, the superoxide response (% of plate) in [8] was 95.8% (inactive). Also, the aptamer binding inhibition in experiment [9] is 4% (inactive). Also, the results for the response in experiment [10] and in experiment [12] were -8.94% (inactive) and -2.13% (inactive), respectively. Further, in experiment [13], the binding (% of control) is 104% (inactive). In addition, in experiment [14], the efflux inhibition (fraction of control) is 0.3 (inactive). In addition, the differentiation response in experiment [16] is -2.46% (inactive).
Consider `CCSC(SCC)[C@H](O)[C@@H](O)[C@H](O)[C@H](O)CO`, for which the percent of DMSO control GFP in experiment [1] is 95.5% (inactive). The GFP response vs DMSO in experiment [2] was 113% (inactive); in experiment [4], 74.8% (inactive). Also, in experiment [3], the percent response of DMSO control was 107% (inactive). Moreover, the GFP response, % of DMSO in [5] was 93.8% (inactive). The double positive events in experiment [6] amounted to 58%. The vesicle binding response in [6] is 218% (inactive). Moreover, the values for the inhibition in experiment [7], in experiment [11] and in experiment [15] were 6.46% (inactive), 4.05% (inactive) and 6% (inactive), respectively. Also, the superoxide response (% of plate) in experiment [8] was 114% (inactive). The aptamer binding inhibition in experiment [9] was 7% (inactive). Moreover, the figures for the response in experiment [10] and in [12] were -7.81% (inactive) and -1.88% (inactive), respectively. Besides, in [13], the binding (% of control) was 104% (inactive). Besides, the efflux inhibition (fraction of control) in experiment [14] is 0.3 (inactive). The differentiation response in experiment [16] is -2.46% (inactive).
On to `COc1cccc2c1OCC1COc3c(c(=O)n(C)c(=O)n3C)C21` (stereo not given), for which the percent of DMSO control GFP in experiment [1] was 101% (inactive). Moreover, the GFP response vs DMSO in experiment [2] is 108% (inactive); in experiment [4], 130% (inactive). Besides, the percent response of DMSO control in [3] was 99.6% (inactive). In experiment [5], the GFP response, % of DMSO is 102% (inactive). The compound further yielded a double positive events in experiment [6] of 64.4%. For the same compound, in experiment [6], the vesicle binding response is 201% (inactive). In addition, the inhibition in experiment [7] was 14.6% (inactive); in [11], 59.9% (active); in [15], 2% (inactive). Moreover, the superoxide response (% of plate) in [8] was 95% (inactive). Also, the aptamer binding inhibition in [9] is -1% (inactive). The figures for the response in experiment [10] and in experiment [12] were -9.55% (inactive) and -4.7% (inactive), respectively. The binding (% of control) in experiment [13] was 101% (inactive). The efflux inhibition (fraction of control) in experiment [14] is 0.08 (inactive). Also, the differentiation response in experiment [16] is 13.6% (inactive).
As for `Cc1nc(NCc2ccco2)c(C#N)c2c1COC(C)(C)C2`, the percent of DMSO control GFP in [1] is 102% (inactive). Also, the GFP response vs DMSO is 98.7% (inactive) in [2] and 102% (inactive) in experiment [4]. In addition, the percent response of DMSO control in experiment [3] is 96.5% (inactive). Moreover, the GFP response, % of DMSO in [5] was 92.4% (inactive). This compound yielded a double positive events in experiment [6] of 57.7%. In addition, the vesicle binding response in [6] was 99.2% (inactive). Also, the figures for the inhibition in experiment [7], in [11] and in experiment [15] were -9.13% (inactive), -2% (inactive) and 15% (inactive), respectively. Further, the superoxide response (% of plate) in experiment [8] was 123% (inactive). Further, in experiment [9], the aptamer binding inhibition is 4% (inactive). For the same compound, the response in experiment [10] is 7.11% (inactive); in [12], 12% (inactive). Further, the binding (% of control) in experiment [13] was 98.8% (inactive). In [14], the efflux inhibition (fraction of control) is -0.31 (inactive). The differentiation response in [16] was -1.65% (inactive).
On to `CN1/C(=C\C=Nc2ccccc2)C(C)(C)c2ccccc21`, for which the percent of DMSO control GFP in experiment [1] is 102% (inactive). Besides, the GFP response vs DMSO is 102% (inactive) in experiment [2] and 103% (inactive) in experiment [4]. Besides, in [3], the percent response of DMSO control is 98.3% (inactive). Further, in [5], the GFP response, % of DMSO is 113% (inactive). In addition, the double positive events in experiment [6] was 61.9%. In addition, the vesicle binding response in [6] is 196% (inactive). For the same compound, the superoxide response (% of plate) in experiment [8] is 101% (inactive). Further, the aptamer binding inhibition in experiment [9] was -1% (inactive). The response in experiment [10] is -50.9% (inactive); in experiment [12], 0.09% (inactive). Also, the inhibition in experiment [11] was 11.8% (inactive). The binding (% of control) in [13] is 116% (inactive). Also, the efflux inhibition (fraction of control) in [14] is 0 (inactive). In experiment [16], the differentiation response is 2.89% (inactive).
As for `CCN1CCn2c3c(c4cc(Cl)ccc42)CCCC31` (stereo not given), in experiment [1], the percent of DMSO control GFP was 99.3% (inactive). Also, the figures for the GFP response vs DMSO in experiment [2] and in [4] were 102% (inactive) and 107% (inactive), respectively. For the same compound, the percent response of DMSO control in [3] is 97.7% (inactive). Also, the GFP response, % of DMSO in experiment [5] was 116% (inactive). For the same compound, the double positive events in experiment [6] was 62.3%. Besides, in experiment [6], the vesicle binding response is 154% (inactive). Besides, the values for the inhibition in experiment [7], in [11] and in experiment [15] were -10.5% (inactive), -7.04% (inactive) and -8% (inactive), respectively. In experiment [8], the superoxide response (% of plate) was 106% (inactive). Further, the aptamer binding inhibition in [9] was 5% (inactive). The response in experiment [10] is -10.7% (inactive); in experiment [12] it was 3% (inactive). For the same compound, the binding (% of control) in experiment [13] was 104% (inactive). For the same compound, the efflux inhibition (fraction of control) in experiment [14] is -0.09 (inactive). Besides, the differentiation response in experiment [16] was -21.7% (inactive).
